From the supplement of paper PMC3334620
Whole data set: some 33,000 sequences, median “E-score (-0.5 to 0.5)” near -0.036, cut for the highest 2% near 0.37. The full list was thinned out, with the highest values kept by preference.

The sequences below were run against T1, Yer064c (UniProt P40041) (assay: PBM E-score (8-mer binding enrichment) (E-score (-0.5 to 0.5)); higher = stronger / more preferred TF binding). Conditions: protein concentration: 200 nM; construct: GST-full length.
T1 sequence: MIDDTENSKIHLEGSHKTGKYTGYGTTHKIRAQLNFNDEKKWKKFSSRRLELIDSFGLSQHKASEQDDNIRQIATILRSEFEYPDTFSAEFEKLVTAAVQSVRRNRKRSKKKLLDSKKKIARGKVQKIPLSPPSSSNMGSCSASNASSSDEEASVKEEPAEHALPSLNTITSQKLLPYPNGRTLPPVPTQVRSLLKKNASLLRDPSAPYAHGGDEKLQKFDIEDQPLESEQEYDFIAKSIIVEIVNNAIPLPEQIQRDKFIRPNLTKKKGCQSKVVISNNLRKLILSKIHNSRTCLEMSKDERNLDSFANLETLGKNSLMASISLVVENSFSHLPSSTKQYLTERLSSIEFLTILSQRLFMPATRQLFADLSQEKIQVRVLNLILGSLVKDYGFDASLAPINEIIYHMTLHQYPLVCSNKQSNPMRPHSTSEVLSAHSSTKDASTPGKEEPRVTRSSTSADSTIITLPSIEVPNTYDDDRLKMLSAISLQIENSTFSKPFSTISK
Summary of the method: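 The E-score, a modified Wilcoxon-Mann-Whitney statistic, was computed by the Universal PBM Analysis Suite for every ungapped eight-base word pooled with its reverse complement. Scans behind it were normalised with masliner after bound GST-tagged yeast transcription factors were detected with fluorescent anti-GST. The proteins, at about 100-200 nM, had been applied to universal all-10-mer Agilent arrays made double-stranded by primer extension.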

Row | Sequence | PBM E-score
1 | GAGTCAGC | 0.48
2 | GGACCTAC | -0.132
3 | AATCAGGG | 0.271
4 | CACCGTAC | -0.0293
5 | GTAGCGAA | -0.0282
6 | AACCGCTA | -0.169
7 | GAATAGTC | 0.38
8 | CGTCAGTC | 0.291
9 | GAGTCACA | 0.493
10 | ACTCACAT | 0.35
11 | GAGATTAA | 0.245
12 | ATGTCATC | -0.179
13 | CGACTCTC | 0.381
14 | ATTCACAG | 0.078
15 | CATGTTCC | -0.138
16 | TCCAGCCA | -0.198
17 | AACAGTCG | 0.209
18 | CATCCGAA | 0.123
19 | CTACTAAG | 0.0152
20 | ACCGAACT | -0.0318
21 | GGACTGAA | 0.109
22 | AGTCAGTG | 0.427
23 | CAACTCAC | 0.224
24 | CGGCGATA | 0.143
25 | GAGTCTGC | 0.312
26 | CCTTAGTA | -0.0218

Row | Sequence | PBM E-score
27 | TCTAGTAA | -0.0245
28 | CACTGTGG | -0.177
29 | GGAGGACC | -0.37
30 | AACTAAAA | 0.0564
31 | AACTCGCA | 0.0388
32 | AGACAGCC | -0.181
33 | AATCACGT | 0.382
34 | CCGTAGTC | 0.394
35 | TATAATAA | 0.115
36 | AACTATAA | 0.0773
37 | TGATTGAA | 0.333
38 | AGTCAAGG | 0.392
39 | ATGACTCG | 0.491
40 | ACCTCCTA | -0.134
41 | CTACTTTC | 0.0258
42 | ATTAGTCC | 0.373
43 | ACTGTGAA | 0.0208
44 | AGTAATCC | 0.0831
45 | GATCACAC | 0.178
46 | CAAAGTCC | -0.222
47 | AACGGAAC | -0.134
48 | ACGCGACA | -0.128
49 | CCGATTAC | -0.132
50 | AATCAGCT | 0.389
51 | GTGACTGA | 0.447
52 | ATGAGTCG | 0.474

Row | Sequence | PBM E-score
53 | CACTAACA | 0.0977
54 | ACGCGACT | 0.376
55 | AACATTAA | -0.00496
56 | GACTCCTC | 0.419
57 | GAGACGAA | -0.0519
58 | GCAGATGC | -0.257
59 | CCAGCACC | -0.231
60 | AGACTGAA | 0.241
61 | ACATGACG | -0.00033
62 | AAATGACT | 0.475
63 | CTGGAGTC | 0.39
64 | AAGTTTCT | 0.0369
65 | GACTACAC | 0.399
66 | GCGTCGCA | 0.0193
67 | TACTATCA | 0.0134
68 | ATCCATTC | 0.0758
69 | CACTCCAC | 0.0622
70 | CCGCCTGC | 0.00718
71 | CCCCTACC | -0.124
72 | ACTCACAG | 0.353
73 | CGTGACTC | 0.481
74 | GACGGCAA | -0.0972
75 | AGGTAGTC | 0.407
76 | ATCACATC | 0.143
77 | AGTCGCTG | 0.303
78 | ACCAAAAA | 0.186

Row | Sequence | PBM E-score
79 | CTAGTCTC | 0.278
80 | CAAGTCAG | 0.306
81 | ACGTTGAG | 0.0564
82 | TCGTTCCA | -0.108
83 | CAGACTCC | 0.187
84 | AACGTGGC | -0.0783
85 | ATGGCTCC | 0.256
86 | AATCAGCG | 0.344
87 | AGATGACA | 0.116
88 | AAGAGTTG | 0.0206
89 | ATTGACTC | 0.445
90 | AACGGCTT | -0.309
91 | ATGAGTGG | 0.193
92 | ATCGATGC | -0.198
93 | CAAACCGC | -0.0599
94 | CTTGAGAA | 0.136
95 | GCGTGAAA | -0.106
96 | GCCAAAAA | 0.0564
97 | ATTCACTC | 0.0742
98 | CATCATAA | 0.0722
99 | ATGACTTA | 0.475
100 | CGTAATCC | -0.0532
101 | AACCCCAG | -0.047
102 | GGGAAACC | -0.0566
103 | CATTAGGA | 0.0671
104 | GTACCGAC | -0.057

Row | Sequence | PBM E-score
105 | ACTCATCG | 0.409
106 | ACTCATGG | 0.34
107 | AAGACTTC | 0.241
108 | ATCGCACG | -0.0772
109 | AGCCTAGC | -0.166
110 | AAGGCAGG | -0.192
111 | CTGGATTC | 0.00174
112 | CCCTTTTA | -0.0873
113 | AGCCATGA | 0.282
114 | GGGACTTA | -0.0167
115 | GCGAGTAA | 0.206
116 | TACTCTGA | 0.156
117 | GTAACTTA | 0.166
118 | CTTGACCA | 0.0717
119 | CATCACCA | -0.0269
120 | AAATGCCC | -0.188
121 | TCAAAGCA | 0.0603
122 | CCGAAAAA | 0.0649
123 | GCGCGACA | -0.0346
124 | ACTATGAC | 0.372
125 | AGTCTTAG | 0.408
126 | GACCCTGC | -0.262
127 | CTCACAAA | 0.232
128 | AGTCATTG | 0.475
129 | CACTATCC | -0.196
130 | ATTTGGTG | -0.0429

Row | Sequence | PBM E-score
131 | CACTAACC | -0.153
132 | GAGTTGCC | -0.149
133 | AGGGTACT | -0.144
134 | GTCCTCAA | 0.159
135 | AAAGTGAG | 0.188
136 | GACGGCCC | -0.375
137 | AAGTCATA | 0.46
138 | ATTAGTTA | 0.153
139 | TACTAGTA | 0.216
140 | CAGAACTG | 0.139
141 | CTAGTCGA | 0.214
142 | ATGCCGAG | -0.0321
143 | GAGGACCA | -0.0209
144 | AAGTGACT | 0.453
145 | CTGATTAA | 0.405
146 | CTCACTCC | 0.0635
147 | GCCCTTAA | -0.185
148 | AAATGAGC | 0.058
149 | CAGTCAGG | 0.333
150 | ATATAGTC | 0.403
151 | AAATGAGG | -0.229
152 | CCTGACTC | 0.481
153 | GATGAATA | 0.176
154 | ACGATACT | -0.155
155 | AGTCTCCA | 0.27
156 | ATGAGTGC | 0.226

Row | Sequence | PBM E-score
157 | CGAGTCAG | 0.46
158 | GAATCAGC | 0.417
159 | TTAGTCAA | 0.464
160 | AACGAGTT | 0.0273
161 | ACATTCAT | 0.0768
162 | CAAGATTA | 0.199
163 | CCATTACG | -0.038
164 | CTGTAGTA | 0.13
165 | CGTCATCA | -0.004
166 | ATATAGTG | 0.0402
167 | ATTGTACA | 0.0112
168 | TCGAGTCA | 0.471
169 | ATACTCTC | 0.00838
170 | ATTCAGGG | 0.0298
171 | AGTGACGC | -0.182
172 | GCGATTGA | 0.145
173 | CCAAGTCA | 0.317
174 | CGACTACC | 0.383
175 | CACTATAA | -0.0109
176 | CCTAATCG | 0.0953
